Assay results taken from ChEMBL document CHEMBL1961873, “Compounds: GSK PKIS; Assays: Nanosyn kinase panel” (2012).

biological target: T1, Ephrin type-B receptor 2 (Homo sapiens) (UniProt P29323); details: at 0.1 µM
T1 sequence (whole entry): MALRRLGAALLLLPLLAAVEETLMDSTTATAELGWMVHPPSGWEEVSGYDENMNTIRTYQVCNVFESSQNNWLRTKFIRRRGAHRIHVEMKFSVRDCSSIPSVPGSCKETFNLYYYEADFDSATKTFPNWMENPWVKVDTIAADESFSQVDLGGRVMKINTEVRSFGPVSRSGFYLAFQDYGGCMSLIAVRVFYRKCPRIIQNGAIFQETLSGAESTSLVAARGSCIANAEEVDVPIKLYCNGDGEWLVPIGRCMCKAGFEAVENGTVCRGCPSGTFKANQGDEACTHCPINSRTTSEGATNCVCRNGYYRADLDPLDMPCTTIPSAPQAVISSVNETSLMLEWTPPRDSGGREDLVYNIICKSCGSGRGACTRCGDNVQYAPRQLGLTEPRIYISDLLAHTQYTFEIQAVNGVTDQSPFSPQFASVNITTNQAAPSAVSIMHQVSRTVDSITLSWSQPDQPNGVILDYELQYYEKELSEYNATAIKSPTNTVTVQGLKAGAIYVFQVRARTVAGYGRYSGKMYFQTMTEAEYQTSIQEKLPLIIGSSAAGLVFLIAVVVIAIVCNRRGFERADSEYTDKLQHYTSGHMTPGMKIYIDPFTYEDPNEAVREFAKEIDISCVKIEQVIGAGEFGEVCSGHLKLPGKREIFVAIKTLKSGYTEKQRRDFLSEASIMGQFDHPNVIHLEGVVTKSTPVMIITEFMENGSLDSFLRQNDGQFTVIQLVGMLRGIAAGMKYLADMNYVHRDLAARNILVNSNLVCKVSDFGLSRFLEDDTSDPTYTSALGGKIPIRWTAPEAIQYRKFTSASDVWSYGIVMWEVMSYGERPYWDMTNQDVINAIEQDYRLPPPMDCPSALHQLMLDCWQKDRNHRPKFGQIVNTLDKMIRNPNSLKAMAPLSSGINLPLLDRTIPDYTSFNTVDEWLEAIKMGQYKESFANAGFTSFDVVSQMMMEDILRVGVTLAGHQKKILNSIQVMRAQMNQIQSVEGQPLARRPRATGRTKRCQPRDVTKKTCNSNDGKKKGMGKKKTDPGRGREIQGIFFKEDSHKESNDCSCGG

Row | Structure (SMILES) | inhibition [%]
1 | CN1CCN(C(=O)c2ccc(NC(=O)Nc3ccc(N(C)c4ccnc(Nc5ccc(CS(C)(=O)=O)cc5)n4)cc3)cc2)CC1 | 8.44
2 | COC(=O)Nc1nc2cc(Oc3ccc(NC(=O)Nc4cccc(Br)c4)cc3)ccc2[nH]1 | 56.7
3 | COc1cccc(-n2ncc3c(N/N=C/c4ccc(S(C)(=O)=O)cc4)ncnc32)c1 | 5.46
4 | NS(=O)(=O)c1ccc(NC=C2C(=O)Nc3ccc4ncsc4c32)cc1 | 4.62
5 | CS(=O)(=O)CCNCc1nc(-c2ccc3ncnc(Nc4ccc(OCc5cccc(C(F)(F)F)c5)cc4)c3c2)cs1 | 0.86
6 | C[C@@H](Oc1cc(-n2cnc3ccc(OC[C@@H](O)CO)cc32)sc1C(N)=O)c1ccccc1Cl | -0.2
7 | NS(=O)(=O)c1ccc(-c2cc3ccncc3cc2OCc2ccccc2)cc1 | 7.31
8 | NS(=O)(=O)c1ccc(Nc2cc(-c3cccc(O)c3)n[nH]2)cc1 | 6.18
9 | Cc1ccc(Nc2ccnc(Nc3cccc(C(N)=O)c3)n2)cc1O | 8.62
10 | COc1cccc(-n2nc(C)c3c(N/N=C(\C)c4ccncc4)ncnc32)c1 | 2.52
11 | CCn1c(-c2nonc2N)nc2ccc(F)cc21 | 7.78
12 | COc1cc2ncn(-c3cc(OCc4ccccc4S(C)(=O)=O)c(C#N)s3)c2cc1OC | 14
13 | COc1cc2ncnc(Nc3ccc(C)c(O)c3)c2cc1OC | 11.1
14 | NS(=O)(=O)c1cccc(-c2cc3ccncc3cc2OCc2ccccc2)c1 | 4.23
15 | COC(=O)c1cncc(/C=C/c2c(C)cc(O)cc2C)c1 | 15.3
16 | COc1cc(Nc2nccc(-c3cnn4ncccc34)n2)cc(OC)c1 | 4.13

biological target: T1, Ephrin type-B receptor 2 (Homo sapiens); details: at 1 µM

Row | Structure (SMILES) | inhibition [%]
17 | C[C@@H](Oc1cc(-n2cnc3ccc(OCC4CCN(C)CC4)cc32)sc1C(N)=O)c1ccccc1C(F)(F)F | -1.46
18 | Cc1cc(O)cc(C)c1/C=C/c1cncc(C(=O)N(C)C)c1 | 22.5
19 | c1ccc(Nc2ncc(-c3ccccc3)o2)cc1 | 12.9
20 | COc1ccc(-c2nn3ncccc3c2-c2ccnc(Nc3cccc(C(F)(F)F)c3)n2)cc1 | 6.69
21 | Cc1ccc(NC(=O)CC2CC2)cc1-c1ccc(C(=O)NCC2CC2)cc1 | 11.6
22 | COC(=O)c1ccc2c(c1)C(=Cc1cc(Br)c(O)c(Br)c1)C(=O)N2 | 7.02
23 | Cc1ccc2c(-c3ccnc(Nc4ccc5c(c4)OCCO5)n3)c(-c3ccc(C(F)(F)F)cc3)nn2n1 | 1.37
24 | COc1cc(/C=N/Nc2ncnc3c2cnn3C(C)C)ccc1O | 30.4
25 | Nc1ccc(C#Cc2cncnc2Nc2ccc(OCc3cccc(F)c3)c(Cl)c2)cc1 | 6.65
26 | ON=C1CCc2cc(-c3nc(C4CCNCC4)[nH]c3-c3ccncc3)ccc21 | -8.09
27 | COc1cccc(-n2ncc3c(N/N=C/c4ccc(C)cc4)ncnc32)c1 | 9.45
28 | CCS(=O)(=O)c1ccc(OC)c(Nc2ncc(-c3cccc(OC)c3)o2)c1 | 24.3
29 | CC(C)c1ccc2c(c1)NC(=O)/C2=N/Nc1ccc(S(N)(=O)=O)cc1 | 3.71
30 | Cc1cc(Cl)cc2c1NC(=O)C2=NNc1ccc(S(N)(=O)=O)cc1 | 1.31
31 | CC(C)c1ccc(Nc2nccc(-c3cnn4ncccc34)n2)cc1 | 14.4
32 | N#Cc1cccc(Nc2nccc(-c3cnn4ncccc34)n2)c1 | 46.2
33 | Oc1cccc(-c2nc(-c3ccccc3)[nH]c2-c2ccncc2)c1 | 26.1

Row | Structure (SMILES) | inhibition [%]
34 | CN1CCN(C(=O)c2ccc(NC(=O)Nc3ccc(N(C)c4ccnc(Nc5ccc(CS(C)(=O)=O)cc5)n4)cc3)cc2)CC1 | 34.3
35 | COC(=O)Nc1nc2cc(Oc3ccc(NC(=O)Nc4cccc(Br)c4)cc3)ccc2[nH]1 | 80.4
36 | COc1cccc(-n2ncc3c(N/N=C/c4ccc(S(C)(=O)=O)cc4)ncnc32)c1 | 11.5
37 | NS(=O)(=O)c1ccc(NC=C2C(=O)Nc3ccc4ncsc4c32)cc1 | 26.1
38 | CS(=O)(=O)CCNCc1nc(-c2ccc3ncnc(Nc4ccc(OCc5cccc(C(F)(F)F)c5)cc4)c3c2)cs1 | 6.37
39 | C[C@@H](Oc1cc(-n2cnc3ccc(OC[C@@H](O)CO)cc32)sc1C(N)=O)c1ccccc1Cl | -2.42
40 | NS(=O)(=O)c1ccc(-c2cc3ccncc3cc2OCc2ccccc2)cc1 | 12.6
41 | NS(=O)(=O)c1ccc(Nc2cc(-c3cccc(O)c3)n[nH]2)cc1 | 12.4
42 | Cc1ccc(Nc2ccnc(Nc3cccc(C(N)=O)c3)n2)cc1O | 38.6
43 | COc1cccc(-n2nc(C)c3c(N/N=C(\C)c4ccncc4)ncnc32)c1 | 3.31
44 | CCn1c(-c2nonc2N)nc2ccc(F)cc21 | 12.6
45 | COc1cc2ncn(-c3cc(OCc4ccccc4S(C)(=O)=O)c(C#N)s3)c2cc1OC | 36
46 | COc1cc2ncnc(Nc3ccc(C)c(O)c3)c2cc1OC | 41.4
47 | NS(=O)(=O)c1cccc(-c2cc3ccncc3cc2OCc2ccccc2)c1 | 9.74
48 | COC(=O)c1cncc(/C=C/c2c(C)cc(O)cc2C)c1 | 56.4
49 | COc1cc(Nc2nccc(-c3cnn4ncccc34)n2)cc(OC)c1 | 40.2
